High-throughput results (PubChem)
ELG1 repair inh: ELG1-dependent DNA repair inhibition; HEK293T ELG1-luciferase reporter, luminescence, 16 h; DNA damage induced by 5-fluorouridine; Potency, µM (top dose mostly 46.1 µM), for inactives: top-dose activity change, negative = inhibition, actives largely listed as inhibitors; hit rate 2.3% among 330,000; AID 504467; note: % is set by controls: 0 for no effect and ±100 for the full control effect; nearly all actives have a fitted effect of over 55% in size
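Cells (2,000 per well) received 5-fluorouridine plus test compound or DMSO and were incubated 16 hr at 37 °C, 5% CO2. Luciferase activity was read by luminescence 30 min after ONE-Glo addition; signal suppression marked inhibition of damage-induced ELG1 function.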
Rab9 prom act: activates the Rab9 promoter | Huh7 Rab9 promoter-luciferase reporter, luminescence, 24 h | Potency, µM (doses to about 9.22 µM), inactives show at the highest dose activation, negative = inhibition, usual class: activators | hit rate 2.8% among 320,000 | AID 485297; note: % of control where 0% means no effect; nearly all actives have a fitted effect of over 60% in size
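Rab9 promoter-driven luciferase in stably transfected Huh7 cells; 1500 cells/well rested 2 h, exposed to compound in DMSO for 24 h at 37 °C, 5% CO2. Luminescence read 10 min after adding luciferase reagent at ambient temperature.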
FLuc counter: counter-screen for miR-21 project: firefly luciferase inhibitors or activators; AID 588342; hit rate 6.9% among 360,000; purified FLuc, Km substrates, luminescence inhibition; Potency, µM (series often up to 57.5 µM), without a hit: at the top dose activity change, negative = inhibition, usual class: inhibitors; P08659;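 note: plate controls were vehicle for no effect and reference inhibitor for full effect; nearly all actives have a fitted effect of over 55% in size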
Target sequence (P08659 whole entry, looked up): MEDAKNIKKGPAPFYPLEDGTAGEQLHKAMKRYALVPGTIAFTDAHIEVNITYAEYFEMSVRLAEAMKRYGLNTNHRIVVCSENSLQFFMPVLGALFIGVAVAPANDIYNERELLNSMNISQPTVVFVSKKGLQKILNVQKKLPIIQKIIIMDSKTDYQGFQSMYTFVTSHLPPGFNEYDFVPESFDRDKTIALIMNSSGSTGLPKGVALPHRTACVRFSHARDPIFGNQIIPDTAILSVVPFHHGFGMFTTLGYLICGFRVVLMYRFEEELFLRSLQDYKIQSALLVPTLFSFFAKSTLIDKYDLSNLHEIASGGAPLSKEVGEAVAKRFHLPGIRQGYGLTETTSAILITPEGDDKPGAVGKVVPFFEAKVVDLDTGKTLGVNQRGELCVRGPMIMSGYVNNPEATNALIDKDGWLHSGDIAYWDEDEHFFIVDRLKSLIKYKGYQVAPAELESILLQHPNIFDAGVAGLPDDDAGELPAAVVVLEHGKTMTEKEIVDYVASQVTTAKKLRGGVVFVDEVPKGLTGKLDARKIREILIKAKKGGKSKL
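Purified P. pyralis luciferase (10nM final) with 10uM D-luciferin and 10uM ATP (Km levels) in 50mM Tris acetate pH 7.5, 10mM Mg acetate, 0.01% Tween-20, 0.05% BSA; qHTS 6-point titration, ~60 µM downward; luminescence read.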
SMN2 splice up: enhancers of SMN2 splice variant expression. Potency, µM (titrated, usually from 46.1 µM), without a hit: at the highest dose activity change, positive = activation, hits mostly activators. hit rate 2.8% among 210,000. HEK293 SMN2-luciferase splicing reporter, luminescence, 30-36 h; note: % of control where 0% means no effect; nearly all actives have a fitted effect of over 55% in size
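HEK293 cells carry an SMN2 […]–luciferase reporter in which exon 7 inclusion puts luciferase in frame. Cells were plated 10-12 h before compound addition, then incubated 30-36 h at 37C. ONE-Glo luminescence was read; sodium butyrate at 4.5 mM final served as control.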
ELG1 genotoxic: induces genotoxicity in HEK293T cells with luciferase-tagged ELG1 | HEK293T ELG1-luciferase reporter, luminescence, 16 h | Potency, µM (top dose mostly 46 µM), for the others: at the highest dose activity change, positive = activation, most hits filed as activators | hit rate 1.3% among 330,000 | AID 504466; note: % of control where 0% means no effect; nearly all actives have a fitted effect of over 60% in size
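16 hr compound incubation (37 °C, 5% CO2) of HEK293T cells carrying luciferase-tagged ELG1; luciferase then measured by ONE-Glo luminescence after 30 min at RT.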
NPC1 promoter act: NPC1 promoter activation. hit rate 2.4% among 320,000. Huh7 NPC1 promoter luciferase reporter, 24 h. AID 485313. Potency, µM (top dose mostly 9.22 µM), inactives show top-dose activation, hits mostly activators; note: % of control where 0% means no effect; nearly all actives have a fitted effect of over 60% in size
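Quantitative HTS used a cell-based reporter: Huh7 cells stably bearing the NPC1 promoter upstream of luciferase were treated with compounds for 24 h, and promoter activation was read as luminescence.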
Starred values were filed as active, the others as inactive; ? = inconclusive; . = no result given; [ ] = dose if it differs, or a comment. The list is not random: actives were taken first. Their share in the collection is about 9.4%. Calls come from the whole dose curve; as a rule, active = well fitted curve in the direction sought with a large enough effect; inconclusive = small, poorly fitted or top-dose-only effect, or another doubt; inactive = no such curve, though single readings can be large; an effect the other way counts as inactive or inconclusive. Potency is the fitted concentration of half-maximal effect.

SMILES	ELG1 repair inh	Rab9 prom act	FLuc counter	SMN2 splice up	ELG1 genotoxic	NPC1 promoter act
C=CC[C@@H]1C=C[C@H](O/N=C/c2ccc(C(=O)N3[C@H](c4ccc(C)cc4)[C@@H](C)CC[C@H]3C(=O)OC)cc2)[C@@H](CO)O1	18µM*	-3%	8%	-9%	-4%	-3%
CSc1ccccc1NC(=O)C(=O)c1c[nH]c2ccccc12	?	?	15µM*	?	12%	26%
CCc1nc(SCC(=O)Nc2ccc(N(C)C)cc2)n[nH]1	11%	29%	-5%	.	1%	17%
COc1ccc(Cl)cc1NC(=O)Cn1c(=O)n(-c2ccc(C)cc2)c(=O)c2ccc(C(=O)NCc3ccccc3Cl)cc21	.	.	-3%	6%	.	.
O=c1[nH]c(=O)n([C@H]2C[C@@H](O)[C@@H](CO)O2)cc1C=CBr	.	0%[46.1 µM]	.	.	.	3%[46.1 µM]
COc1ccc(C(=O)Nc2ccccc2N2CCN(C(=O)C(C)C)CC2)cc1Cl	23µM*	-4%	-1%	-29%	-3%	-3%
CCN(CC(=O)Nc1cc(S(=O)(=O)N2CCCCC2)ccc1Cl)Cc1ccccc1	-5%	-2%	-2%	.	-3%	-6%
NCC1OC(OC2C(N)CC(N)[C@@H](O)[C@@H]2OC2O[C@H](CO)[C@@H](O[C@@H]3OC(CN)C(O)C(O)C3N)C2O)C(N)C(O)C1O (stereo partly drawn)	.	.	.	-11%	.	.
CCCCn1c(NC(=O)c2ccccc2)c(C#N)c2nc3ccccc3nc21	8.2µM*	-5%	-7%	.	-8%	-1%
O=C(Nc1cc(Cl)ccc1N1CCOCC1)c1ccc2c(c1)OCCO2	?	-6%	?	-11%	-1%	0%
Cc1cccc(Nc2nnc(SCc3cn4ccsc4n3)s2)c1	-9%	-1%	17µM*	-9%	3%	1%
CCOC(=O)c1ccc(NC(=O)C2CCN(C(=O)N3CC(C)Oc4ccc(C)cc43)CC2)cc1 (stereo not drawn)	.	.	-8%	.	.	.
COc1ccc(-c2cn3nc(N4CCCC(C(=O)NCc5ccc(Cl)cc5)C4)sc3n2)cc1 (stereo not drawn)	.	.	12µM*	.	.	.
COc1ccc(C(=O)Nc2ccc(N3CCOCC3)cc2)cc1OC	?	10%	24µM*	9%	16%	23%
COc1ccccc1N=Nc1ccc(O)c2ncccc12	?	-22%	6.7µM*	.	?	-35%
Cc1cc2c(s1)c1c(n2C)C(=O)N(Cc2ccccc2F)C1	.	2%	-8%	.	.	0%
Cc1noc(C)c1CSc1nc2ccccc2c(=O)n1-c1ccc(F)cc1F	?	-11%	-1%	11µM*	18%	-22%
C/C(=N\NC(=S)Nc1cc(S(=O)(=O)N2CCOCC2)ccc1Cl)c1ccc(N2CCOCC2)cc1	?	0%	-14%	.	-7%	3%
CC(=O)Nc1nc(-c2ccc(Cl)cc2)ns1	?	4µM*	11µM*	?	17%	?
CSc1ccc(/C=N/Nc2nc(C)cc(C)n2)cc1	?	17%	-19%	0%	-1%	6%
CCN(CC)c1ccc(C=Nc2cc(C)ccc2C)c(O)c1	?	1%	1.7µM*	?	7%	2%
CCCCc1cc(=O)oc2cc(C)c3c(C(C)(C)C)coc3c12	.	.	-12%	2%	.	.
COc1ccc(C(=O)Nc2ccc3c(c2)OCCO3)cc1	?	0.71µM*	0.85µM*	1.8µM*	?	0.45µM*
CCOC(=O)c1c(NC(=S)N2CCOCC2)sc2c1CCN(C(=O)OCC)C2	23µM*	-1%	-4%	.	3%	-7%
Cc1ccc(O)c(N=Nc2ccc(S(=O)(=O)N3CCCC3)cc2)c1	?	?	15µM*	.	9%	?
SMILES	ELG1 repair inh	Rab9 prom act	FLuc counter	SMN2 splice up	ELG1 genotoxic	NPC1 promoter act
Cc1ccc(C(=O)Nc2cccc(C(=O)NCc3ccco3)c2)cc1	5%	28%	12µM*	?	12%	?
COC(=O)c1ccc(COc2ccc(C)cc2[N+](=O)[O-])o1	?	?	19µM*	.	-7%	?
Cc1ccc(-c2nn(C)c(=O)c3ccccc23)cc1S(=O)(=O)N1CCOCC1	?	-1%	0%	?	?	-4%
NS(=O)(=O)c1ccc(Nc2nc(-c3ccc(O)cc3O)cs2)cc1	-18%	-9%	?	14%	?	-1%
O=[N+]([O-])c1ccc(F)cc1OCc1nc(-c2cccs2)no1	?	?	9.5µM*	16µM*	?	23%
CC(C)/C=N/NC(=O)c1cccc(N2CCCC2=O)c1	?	-5%	0%	6%	7%	-7%
CC(C)CNC(=O)COC(=O)c1c2c(nc3ccccc13)/C(=C/c1cccs1)CC2	?	-7%	5.4µM*	.	-11%	-29%
CC(C)(C)OC(=O)NCCCC[C@@H](C(=O)NCCCCCCCCCCC(=O)N1CCN(C(=O)OC(C)(C)C)CC1)n1cc(CCO)nn1	?	0%	2%	.	-13%	-5%
Cc1cc(C)cc(N2C(=O)CSC23C(=O)N(CC(=O)NC2CCCCC2)c2ccccc23)c1 (stereo not drawn)	.	.	-8%	.	.	.
CCc1sc(C(=O)Nc2nccs2)cc1C	?	3.2µM*	1.3µM*	.	?	3.5µM*
c1ccc(-c2nnc(-c3ccncc3)o2)cc1	?	3.2µM*	?	18%	11%	?
COc1cccc(/C=N/NC(=O)c2cc3c(OC)c(OC)ccc3[nH]2)c1OC	?	-12%	11µM*	?	4%	-16%
CCOc1ccccc1Nc1nc2ccccc2nc1NS(=O)(=O)c1ccc(Cl)cc1	.	.	-9%	-7%	.	.
Cc1ccc(/C(N)=N/OC(=O)c2ccc3ccccc3c2)cc1	?	?	6.7µM*	.	?	?
CCc1ccc(C(=O)NNc2ccc(C)c(Cl)c2)cc1	18µM*	-3%	-17%	.	10%	16%
Cc1ccc(S(=O)(=O)C2(C(=O)N3CCN(c4cc(C)ccc4C)CC3)CC2)cc1	26µM*	-2%	0%	-36%	-11%	-8%
COc1cc(NC(=O)c2ccnnc2)cc(C(=O)Nc2cccc(C(F)(F)F)c2)c1	-10%	2%	19µM*	.	-2%	0%
COc1cccc(C(=O)Nc2ccc3nc(SCC(=O)N4CCOCC4)sc3c2)c1	.	.	15µM*	.	.	.
CCC(C)Sc1c(C(C)C)cnc2c1c(=O)n(C)c(=O)n2C (stereo not drawn)	.	.	-8%	.	.	.
Cc1ccccc1NC(=O)c1c(C)oc2ccc(O)c(CN3CCCC(C)C3)c12 (stereo not drawn)	.	.	-2%	-10%	.	.
CC(C)Sc1nc2ccsc2c(=O)[nH]1	10%	-4%	-17%	12%	3%	1%
COc1ccc(-c2cc(C)no2)cc1S(=O)(=O)NC1CCC(C)CC1 (stereo not drawn)	.	.	6%	.	.	.
CCc1nn(CC(=O)N2CCCCC2)c(=O)c2cc3sccc3n12	.	.	-6%	-2%	.	.
